In the library only some 8.8% were active in any assay of this set; here they are far more common.
KB-3-1 cytotox = KB-3-1 parental cell cytotoxicity; KB-3-1 viability, CellTiter-Glo ATP luminescence, 72 h; Potency, µM (doses to about 46.1 µM), usual class: cytotoxic; 400,000 compounds, 1.4% hits; AID 1347075; further: potency means the concentration at half of the fitted maximal effect; nearly all actives have a fitted effect of over 60% in size
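Viability of parental KB-3-1 cells, measured by CellTiter-Glo luminescence, followed a 72 h incubation at 37 °C with pinned compounds in phenol-red-free DMEM containing 10% FBS.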
IL-1B inflam inh = blocks inflammasome-driven IL-1 beta release | THP-1 LPS/ATP IL-1B secretion, AlphaLISA, 16 h; stronger effect = lower value | activity change, % at 57.5 µM | 360,000 compounds, 4.7% hits; in the data active means activity change below about -50%; inconclusive means mostly about -30% to -49%
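Secreted IL-1B measured by AlphaLISA bead assay after 16 h compound exposure of THP-1 cells; compounds (final up to 57.5 uM) added 1 h before LPS (250 ng/mL) and ATP (1.25 mM) stimulation; lower signal means less secretion.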
HT1080-NT tox = kills 2HG-producing HT-1080-NT fibrosarcoma cells. Potency, µM (series often up to 46.1 µM), for the others: at the highest dose activity, negative = less viability, usual class: cytotoxic. 360,000 compounds, 1.6% hits. HT-1080-NT fibrosarcoma viability, CellTiter-Glo ATP luminescence, 48 h;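 further: NT is the 2HG producing partner of a matched IDH1 knockdown line; potency means the concentration at half of the fitted maximal effect; 0% = DMSO-treated cells and -100% = media-only wells without cells; nearly all actives have a fitted effect of over 55% in size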
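Read-out is CellTiter-Glo luminescence after 10 minutes at room temperature, following 48 hours' compound treatment of HT-1080-NT cells (750 cells/well, RPMI, 5% FBS, 37 degrees C).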
KB-V1 cytotox = kills drug-selected multidrug resistant KB-V1 cells; KB-V1 MDR cells viability, CellTiter-Glo, 72 h; Potency, µM (titrated, usually from 46.1 µM), most hits filed as cytotoxic; 400,000 compounds, 3.4% hits; AID 1347076; further: potency means the concentration at half of the fitted maximal effect; nearly all actives have a fitted effect of over 60% in size
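qHTS viability screen in drug-selected KB-V1 MDR cells: 72 h compound treatment at 37 degrees C, ATP luminescence end point.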
HT1080 IDH1KD tx = HT-1080 IDH1 knockdown cell toxicity (counter line). HT-1080 IDH1 knockdown viability, ATP luminescence, 48 h. Potency, µM (doses to about 46.1 µM), without a hit: at the top dose activity, negative = toxicity, hits mostly cytotoxic. 360,000 compounds, 2% hits. AID 686971;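 further: potency means the concentration at half of the fitted maximal effect; 0% = DMSO wells and -100% = cell-free medium wells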
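Using the IDH1-knockdown HT-1080 line run in the same batch and compound series as the NT line, viability after 48 h at 37 °C was determined by CellTiter-Glo luminescence and expressed as % activity.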
Active calls of the source: *; i = inactive; ? = inconclusive; . = not tested or not shown. Unless noted, the call rests on the fitted dose curve; in most records, active means well fitted curve in the direction sought with a large enough effect; inconclusive means small, poorly fitted or top-dose-only effect, or another doubt; inactive means no such curve, though single readings can be large; an effect the other way counts as inactive or inconclusive. Unless noted, on the % scale 0 is the no-effect control and ±100 the full control effect.

SMILES	KB-3-1 cytotox	IL-1B inflam inh	HT1080-NT tox	KB-V1 cytotox	HT1080 IDH1KD tx
CC(C)(CO)NCc1cccc(OCc2ccc(Cl)cc2)c1	?	?	?	?	-27.2%
O=C(C=Cc1ccco1)c1cc(Cl)ccc1O	i	-90.7*	-1.0%	i	7.0%
COc1ccc(C)cc1NCc1cccc(OC)c1OC	i	11.4	15.9%	?	1.3%
CCCOc1ccc(/C=N/Nc2cccc([N+](=O)[O-])c2)c(O)c1	?	-96.5*	14.6µM*	i	13µM*
Cc1sc2ncn(CC(=O)Nc3cccc(S(N)(=O)=O)c3)c(=O)c2c1-c1ccccc1	i	27.0	?	i	?
Cn1nc(-c2ccccc2F)c2cc(C(=O)N3CCN(c4ccc(F)cc4)CC3)sc21	?	.	.	i	.
CN1CCN(c2ccc(S(=O)(=O)N3CCOCC3)cc2NC(=O)COc2ccc(F)cc2Cl)CC1	.	-12.7	1.4%	.	12.7%
CCC(C)Sc1nc2c(c(=O)[nH]c(=O)n2C)n1CC(O)COc1ccccc1C (stereo not drawn)	?	9.0	-13.1%	18.4µM*	-18.1%
CC1CN(c2sc(S(C)(=O)=O)nc2S(=O)(=O)c2ccc(Cl)cc2)CC(C)O1 (stereo not drawn)	i	-64.3*	16.9%	i	12.0%
O=C(NNc1nc(-c2ccccc2)c2cc(Br)ccc2n1)c1ccc(S(=O)(=O)N2CCCCC2)cc1	i	-5.7	-8.5%	3.26µM*	-8.2%
O=C(NC1CCCCC1)C(c1cccnc1)N(C(=O)c1csnn1)c1ccccc1 (stereo not drawn)	i	6.1	16.3%	i	12.3%
Cc1nn(S(=O)(=O)c2ccc(C(C)(C)C)cc2)c(C)c1S(=O)(=O)N1CCC(C)CC1	i	.	.	i	.
COc1ccc(C(=O)NC(=S)Nc2ccc(N3CCCC3)cc2)cc1	i	-4.6	13.5%	i	1.8%
CC1CC(NC(=O)c2c(O)nc3ccccn3c2=O)CC(C)(C)C1 (stereo not drawn)	i	0.0	-3.5%	20.6µM*	-0.9%
CCOc1ccccc1NC(=O)CCS(=O)(=O)c1ccc2c(c1)oc(=O)n2C	i	.	.	i	.
C/C(=N\N=C(N)N)c1cccc(Cl)c1	i	-57.1*	?	i	?
COc1cc(/C=N/NC(=O)c2ccc(COc3cc(C)ccc3C(C)C)cc2)cc(OC)c1O	?	-4.8	20.6µM*	?	20.6µM*
Cc1cc(C(F)(F)F)c(C#N)c(SCC(=O)Nc2nc3ccccc3s2)n1	i	0.0	?	?	18.4µM*
Brc1ccc(CNc2cc3c(cc2Br)OCCO3)cc1	i	?	-4.3%	i	0.9%
O=C(NC(NC1CCS(=O)(=O)C1)C(Cl)(Cl)Cl)c1cccc(Cl)c1 (stereo not drawn)	i	2.6	-0.8%	23.1µM*	-1.4%
CCCCC(=O)NC1(C(F)(F)F)NC(=O)N(Cc2ccccc2)C1=O (stereo not drawn)	i	51.6	0.4%	i	2.5%
CCn1c(SCC(=O)N(C)c2ccccc2)nc2c([nH]c3ccccc32)c1=O	i	i	-14.4%	?	-28.2%
Cc1ccccc1Cn1c(SCc2ccc(C(=O)NCCc3ccccc3)cc2)nc2ccncc21	i	.	.	i	.
CN1CCN(c2ccccc2NC(=O)COc2ccc(Cl)cc2)CC1	i	i	6.8%	?	?
COc1ccc(-c2ccc(SCC(=O)NCc3ccco3)nn2)cc1OC	i	-7.9	2.2%	9.2µM*	12.4%
SMILES	KB-3-1 cytotox	IL-1B inflam inh	HT1080-NT tox	KB-V1 cytotox	HT1080 IDH1KD tx
CCOC(=O)c1c(NC(=O)CSc2nnc(-c3c[nH]c4ccccc34)n2CCOC)sc2c1CCCC2	18.4µM*	-18.0	?	i	-23.8%
O=C(NN1C(=O)c2ccccc2NC1c1ccoc1)c1ccc([N+](=O)[O-])cc1 (stereo not drawn)	?	?	0.9%	i	-4.6%
CCN(CC(=O)NC(C)(C)C)C(=O)CCl	?	-54.9*	4.9%	?	0.0%
COc1cccc(C(=O)O[C@@H]2[C@H](Cc3ccccc3)NS(=O)(=O)[C@H]3C[C@@H]4C=C[C@]23O4)c1	i	-8.1	5.6%	i	8.7%
O=[N+]([O-])c1cccnc1N/N=C/c1ccccc1O	1.84µM*	46.7	?	?	?
COc1ccccc1CN1CCCC(CN(CCN(C)C)C(=O)C2CCCC2)C1 (stereo not drawn)	i	-52.4*	0.5%	i	-18.6%
Nc1c2c(nc3sc4c(c13)CCCCC4)CCCCC2	?	?	2.7%	8.2µM*	10.2%
Clc1ccccc1Cn1c(/C=C/c2ccco2)nc2ccccc21	?	?	?	13µM*	23.1µM*
COCCNC(=O)C1(C)CCCN(C(=O)CCc2ccccc2)C1 (stereo not drawn)	i	-5.9	17.2%	i	4.4%
Oc1ccccc1C1N=C(c2ccccc2)NC(c2ccccc2)=N1	i	-55.1*	9.1%	i	1.3%
Nc1c(C(=O)Nc2ccccc2F)sc2nc3c(cc12)CCCCCC3	13µM*	.	.	6.51µM*	.
COc1ccc(C(=O)Nc2ccc(NC(=O)c3cccc(OC)c3)cn2)cc1	i	16.7	20.6µM*	i	?
COC(=O)Nc1ccc(S(=O)(=O)N2c3ccccc3CCC2C)cc1 (stereo not drawn)	7.31µM*	6.1	2.82µM*	4.11µM*	?
CN(Cc1ccnc2ccccc12)C(=O)C1CCC(=O)N(Cc2ccccc2F)C1 (stereo not drawn)	i	i	7.1%	?	15.8%
COc1ccc(/C=C(\C#N)C(=O)OCC(=O)NCc2ccco2)cc1	i	-4.1	-0.6%	i	-2.1%
CCOc1ncccc1C(=O)N1CCN(C(c2ccccc2)c2ccccc2)CC1	i	-90.3*	-26.6%	?	-27.6%
COCCCNC(=O)c1c(NC(=O)Cc2coc3cc(C)ccc23)sc2c1CCCC2	i	.	.	i	.
CC(C)(C)CC(=O)NC(=S)NCCc1ccccc1	i	48.9	?	i	10µM*
CC(C)(C)c1ccc(S(=O)(=O)N2CCC(CO)(CC3CCCCO3)CC2)cc1 (stereo not drawn)	i	-71.8*	-28.4%	?	-17.3%
O=C1c2ccccc2NC(c2ccc(-c3ccc(F)cc3)o2)N1O (stereo not drawn)	?	.	.	i	.
CCOC(=O)c1c(NC(=O)Cn2cnc3scc(-c4ccc(C)cc4)c3c2=O)sc(C)c1C	i	-12.5	-1.9%	?	-17.0%

High-throughput results (PubChem)
